The campaign covered roughly 400,000 compounds. About 3,700 (0.93%) were called active. About 3% were inconclusive and are not listed. The sample holds actives, similar compounds and a random draw of the others, so the mix is not that of the screen. Calls follow the shape of the dose curve; as a rule, active = well fitted inhibition curve with a large enough effect; inconclusive = small, poorly fitted or top-dose-only effect, or another doubt; inactive = no such curve, though single readings can be large or run the other way.
% is scaled to controls: 0 for no effect and ±100 for the full control effect; potency is read from the fitted curve at half-maximal effect.

Sequence of Vitamin D3 receptor (Homo sapiens) (P11473 whole entry, looked up): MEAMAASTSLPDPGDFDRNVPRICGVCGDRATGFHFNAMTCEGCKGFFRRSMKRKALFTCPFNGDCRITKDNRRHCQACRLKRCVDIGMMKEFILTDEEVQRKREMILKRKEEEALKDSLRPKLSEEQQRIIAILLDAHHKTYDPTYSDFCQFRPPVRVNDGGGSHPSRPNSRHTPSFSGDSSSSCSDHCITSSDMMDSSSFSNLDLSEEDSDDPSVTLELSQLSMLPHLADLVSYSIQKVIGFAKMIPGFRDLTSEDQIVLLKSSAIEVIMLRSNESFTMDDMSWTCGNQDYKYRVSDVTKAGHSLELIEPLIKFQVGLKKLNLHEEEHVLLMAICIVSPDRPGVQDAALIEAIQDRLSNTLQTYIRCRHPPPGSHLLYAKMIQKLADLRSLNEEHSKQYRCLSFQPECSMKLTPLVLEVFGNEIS

This experiment concerns the target Vitamin D3 receptor (Homo sapiens) (UniProt P11473). Put plainly: Inhibitors of the vitamin D receptor (VDR): qHTS. As to conditions: VDR-SRC2-3 peptide fluorescence polarization, 2 h; max response, negative = inhibition: active compounds read low. The procedure, abridged:
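FP read-out; VDR + SRC2-3 coactivator peptide; 23 nl compound by pintool; 2 h RT incubation; reagents held at 4 deg C, protected from light.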
Take `CC1OC(OCC2OC(Oc3c(-c4ccc(O)c(O)c4)oc4cc(O)cc(O)c4c3=O)C(O)C(O)C2O)[C@@H](O)C(O)C1O` (some centres undefined): the max response, negative = inhibition is -0.0788% (inactive).
As to `CC1CCN(C(=S)c2ccc(-c3ccc(Cl)cc3Cl)o2)CC1`, the Potency is 79.4 µM (active).
Regarding `O=S(=O)(c1ccccc1)c1nc(-c2ccc(Cl)cc2Cl)oc1N1CCCCC1`, the max response, negative = inhibition is 1.4% (inactive).
As for `CCN(CCCNC(=O)c1ccc2c(c1)NC(=O)CN2C)c1cccc(C)c1`, the Potency was 79.4 µM (active).
With `COc1ccc(Cl)cc1NC(=O)c1sc2nc3c(cc2c1N)CN(C)CC3`, the max response, negative = inhibition was -1.58% (inactive).
Still for that read-out and setting: with `Cc1cccc(OP(=O)(Nc2c(C)n(C)n(-c3ccccc3)c2=O)Oc2cccc(C)c2)c1` the figure was 10.3% (inactive); with `COc1ccc(-c2nc3cnc(Oc4ccccc4)nc3n(Cc3cccs3)c2=O)cc1`, -0.524% (inactive).
Consider `FCOC(C(F)(F)F)C(F)(F)F`, for which the max response, negative = inhibition was 1.95% (inactive).
`Cc1ccc(-n2c(N)c(C(=O)N3CCOCC3)sc2=S)c(C)c1`: the Potency is 79.4 µM (active).
Regarding `CSc1sc(C(=O)NC(=O)NCc2cccnc2)c(C)c1-c1ccon1`, the max response, negative = inhibition is 1.93% (inactive).
Turning to `COCCn1c(CCC(=O)Nc2cc(C)ccc2C)nc2cccnc21`, the max response, negative = inhibition was 7.95% (inactive).
Still for that read-out and setting: with `CCCCCn1c(CCCNC(=O)c2ccccc2OC)nc2ccccc21` the figure was 10.5% (inactive); with `O=C(Cn1ncc(N2CCCC2)c(Br)c1=O)c1ccc(Cl)cc1`, -1.29% (inactive).
Turning to `Cc1nn2c(=O)cc(COC(=O)c3cccc(NC(=O)COc4ccccc4Cl)c3)nc2s1`, the max response, negative = inhibition was 9.23% (inactive).
For `CCN(CC)CCNC(=O)Cn1ncc2c3ccccc3n(Cc3ccccc3C)c2c1=O`, the max response, negative = inhibition was 13.4% (inactive).
The same measure, in the same setting: then `Cc1ccc(SCC(=O)N2CCN(c3ccc(F)cc3)CC2)cc1`, with 9.21% (inactive).
Regarding `O=C(/C=C/Sc1ncn[nH]1)c1ccc(Cl)cc1`, the Potency was 39.8 µM (active).
For the molecule `CCOc1ccc(S(=O)(=O)NCCC(=O)NCC2CCCO2)cc1` (centres undefined), the max response, negative = inhibition is -3.32% (inactive).
On to `Cc1ccc(NC(=O)CSc2nc3c([nH]c4ccccc43)c(=O)n2-c2ccccc2)cc1Cl`, for which the max response, negative = inhibition was 5.44% (inactive).
For `COc1ccccc1OCC(=O)Nc1nnc2n1CCS2`, the max response, negative = inhibition was -3.73% (inactive).
As for `Cc1cc(Cl)ccc1OCC(=O)N(Cc1ccc(N(C)C)cc1)C1CCS(=O)(=O)C1` (centres undefined), the max response, negative = inhibition was 9.26% (inactive).
For the molecule `CCN(CC)C(=O)CSc1nc2cc3c(cc2c(=O)n1CCCC(=O)NCc1ccc2c(c1)OCO2)OCO3`, the max response, negative = inhibition is 4.85% (inactive).
Same read-out and setting: with `CC1CCc2noc(NC(=O)c3ccc([N+](=O)[O-])cc3)c2C1` (centres undefined) the figure was 20% (inactive).
For the molecule `C=C1C(=O)C23C(O)C1CCC2[C@]12COC3(O)C(O)C1C(C)(C)CC[C@H]2O` (some centres undefined), the Potency is 14.1 µM (active).

(Values after PubChem BioAssay AID504847 (National Center for Advancing Translational Sciences (NCATS), 2011).)
